Data published in PubChem BioAssay (EPA / NIEHS).
Active and inactive are the calls of the source. How the source made its calls: active means hit-call score of the fitted dose curve at least 0.9, where 1 is the maximum; inactive means score below 0.9.

What was measured:
Details in all cases: mRNA level, 48 h; actives raise or lower the signal
[1] = read-out: growth arrest and DNA damage 45 (GADD45A), GADD45A (gene 1647); assay: LTEA_HepaRG_GADD45A: Life Technologies and Expression Analysis (LTEA) Assay for growth arrest and DNA damage 45 (GADD45A) using HepaRG (AID 2283458)
Summary of the method: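 GADD45A expression was measured by TaqMan qRT-PCR against three housekeeping genes (ACTB, GAPDH, POLR2A) after 48 h treatment of HepaRG cells. Eight-point half-log series up to 100 uM in 0.5% DMSO, run in duplicate.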

[2] = read-out: Forkhead box O3 (FOXO3), FOXO3 (gene 2309); assay: LTEA_HepaRG_FOXO3: Life Technologies and Expression Analysis (LTEA) Assay for Forkhead box O3 (FOXO3) using HepaRG (AID 2283459)
Summary of the method: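 FOXO3 transcript measured by qRT-PCR (normalized to ACTB, GAPDH, POLR2A) after 48 h exposure of HepaRG cells in serum-free induction medium. Duplicates, eight half-log concentrations up to 100 uM, 0.5% DMSO; gain or loss fitted against DMSO.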

[3] = read-out: ABC Transporter (ABCB1), ABCB1 (gene 5243); assay: LTEA_HepaRG_ABCB1: Life Technologies and Expression Analysis (LTEA) Assay for ABC Transporter (ABCB1) using HepaRG (AID 2283460)
Summary of the method: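 ABCB1 transcript level measured by TaqMan qRT-PCR against three housekeeping genes after 48 h chemical exposure of differentiated HepaRG cells. Top concentration 100 uM, half-log steps, eight points, 0.5% DMSO vehicle; bidirectional fit relative to DMSO.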

[4] = read-out: growth arrest and DNA damage 45 (GADD45B), GADD45B (gene 4616); assay: LTEA_HepaRG_GADD45B: Life Technologies and Expression Analysis (LTEA) Assay for growth arrest and DNA damage 45 (GADD45B) using HepaRG (AID 2283461)
Summary of the method: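 qRT-PCR read-out (Fluidigm TaqMan, housekeeping-normalized) of mRNA change in human HepaRG cells after 48 h chemical exposure; 8-point curve, top 100 uM, half-log steps, 0.5% DMSO vehicle; gain or loss fitted relative to DMSO baseline.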

[5] = read-out: ABC Transporter (ABCB11), ABCB11 (gene 8647); assay: LTEA_HepaRG_ABCB11: Life Technologies and Expression Analysis (LTEA) Assay for ABC Transporter (ABCB11) using HepaRG (AID 2283463)
Summary of the method: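 ABCB11 transcript levels quantified by TaqMan qRT-PCR against three housekeeping genes after 48 h chemical exposure of HepaRG cultures. Concentrations up to 100 uM in half-log steps, 0.5% DMSO vehicle; both induction and suppression scored.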

[6] = read-out: ATP-citrate lyase (ACLY), ACLY (gene 47); assay: LTEA_HepaRG_ACLY: Life Technologies and Expression Analysis (LTEA) Assay for ATP-citrate lyase (ACLY) using HepaRG (AID 2283466)
Summary of the method: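 ACLY mRNA quantified by qRT-PCR on Fluidigm arrays against three housekeeping genes, after 48 h chemical treatment of HepaRG cells (top concentration 100 uM, half-log steps, 0.5% DMSO vehicle). Up- or down-regulation fitted relative to DMSO.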

[7] = read-out: Alkaline Phosphatase, Placental (ALPP) gene, ALPP (gene 250); assay: LTEA_HepaRG_ALPP: Life Technologies and Expression Analysis (LTEA) Assay for Alkaline Phosphatase, Placental (ALPP) gene using HepaRG (AID 2283468);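 on AC50: differentiated human HepaRG liver cells in serum-free induction medium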
Summary of the method: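 qRT-PCR readout of ALPP mRNA (Fluidigm TaqMan), normalized to ACTB/GAPDH/POLR2A, after 48 h chemical exposure of HepaRG cells; 8-point half-log series, top 100 uM, 0.5% DMSO vehicle. Bidirectional curve fit versus DMSO baseline.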

[8] = read-out: Bcl-2 (BAD) gene, BAD (gene 572); assay: LTEA_HepaRG_BAD: Life Technologies and Expression Analysis (LTEA) Assay for Bcl-2 (BAD) gene using HepaRG (AID 2283469)
Summary of the method: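 Read-out: qRT-PCR of BAD mRNA, normalized to three housekeeping genes. Human HepaRG cultures got 48 h chemical exposure in 0.5% DMSO, duplicate eight-point half-log series topping at 100 uM. Gain or loss of signal fitted versus DMSO vehicle.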

[9] = read-out: Bcl-2 (BAX) gene, BAX (gene 581); assay: LTEA_HepaRG_BAX: Life Technologies and Expression Analysis (LTEA) Assay for Bcl-2 (BAX) gene using HepaRG (AID 2283470)
Summary of the method: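 Gene expression measured by Fluidigm qRT-PCR with three housekeeping genes for normalisation. HepaRG cells, plated 48 h beforehand, treated 48 h at up to 100 uM (8-point, half-log) in 0.5% DMSO. Bidirectional fitting versus DMSO.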

[10] = read-out: adenosine kinase (ADK) gene, ADK (gene 132); assay: LTEA_HepaRG_ADK: Life Technologies and Expression Analysis (LTEA) Assay for adenosine kinase (ADK) gene using HepaRG (AID 2283471)
Summary of the method: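 Read-out is ADK transcript level measured by qRT-PCR and normalised to three housekeeping genes. Cells are human HepaRG, dosed for 48 h at up to 100 uM in 0.5% DMSO. Gain or loss of signal is fitted against DMSO controls.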

[11] = read-out: Alpha-fetoprotein (AFP) gene, AFP (gene 174); assay: LTEA_HepaRG_AFP: Life Technologies and Expression Analysis (LTEA) Assay for Alpha-fetoprotein (AFP) gene using HepaRG (AID 2283472)
Summary of the method: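 AFP transcript measured by TaqMan qRT-PCR with three housekeeping genes for normalization, after 48 h chemical treatment of HepaRG cells (top 100 uM, half-log steps, 0.5% DMSO). Gain or loss fitted against vehicle.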

BCL2L11 (gene 10018) = assay: LTEA_HepaRG_BCL2L11: Life Technologies and Expression Analysis (LTEA) Assay for Bcl-2 (BCL2L11) gene using HepaRG (AID 2283473)
Summary of the method: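 HepaRG, 48 h exposure, 8-pt half-log series from 100 uM in 0.5% DMSO, duplicates; qRT-PCR (Fluidigm TaqMan) for BCL2L11, housekeeping-normalized; bidirectional curve fit relative to DMSO baseline.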

[12] = read-out: Apolipoprotein A-V (APOA5) gene, APOA5 (gene 116519); assay: LTEA_HepaRG_APOA5: Life Technologies and Expression Analysis (LTEA) Assay for Apolipoprotein A-V (APOA5) gene using HepaRG (AID 2283474)
Summary of the method: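 HepaRG, 48 h chemical exposure in serum-free induction medium, 8-pt half-log series (top 100 uM), 0.5% DMSO vehicle, duplicates. Readout: APOA5 mRNA by qRT-PCR, housekeeping-normalized; bidirectional fit vs DMSO baseline.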

[13] = read-out: Apoptosis regulator Bcl-2 (Homo sapiens) (UniProt P10415); assay: LTEA_HepaRG_BCL2: Life Technologies and Expression Analysis (LTEA) Assay for Bcl-2 gene using HepaRG (AID 2283475)
Summary of the method: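 qRT-PCR of BCL2 transcript, normalized to three housekeeping genes (ACTB, GAPDH, POLR2A), after 48 h chemical exposure of HepaRG cells; concentrations top 100 uM with half-log dilutions, 0.5% DMSO vehicle, duplicates; changes up or down fitted relative to vehicle.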

Caspase-3 (Homo sapiens) = Caspase-3 (Homo sapiens) (UniProt P42574); assay: LTEA_HepaRG_CASP3: Life Technologies and Expression Analysis (LTEA) Assay for cysteine-aspartic acid protease (CASP3) using HepaRG (AID 2283477)
Summary of the method: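 HepaRG, 48 h exposure, 8 conc. (top 100 uM, half-log steps, duplicate), 0.5% DMSO vehicle; qRT-PCR of CASP3 transcript, housekeeping-normalised (ACTB/GAPDH/POLR2A); bidirectional curve fit vs DMSO baseline.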

[14] = read-out: ABC Transporter (ABCC2), ABCC2 (gene 1244); assay: LTEA_HepaRG_ABCC2: Life Technologies and Expression Analysis (LTEA) Assay for ABC Transporter (ABCC2) using HepaRG (AID 2283464)
Summary of the method: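 qRT-PCR (TaqMan, Fluidigm array) read-out of ABCC2 mRNA, normalized to three housekeeping genes. Differentiated HepaRG cells were treated 48 h in serum-free induction medium with 8-point half-log series from 100 uM in 0.5% DMSO; curves fitted bidirectionally relative to DMSO.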

[15] = read-out: Peroxisomal acyl-coenzyme A oxidase 1 (ACOX1) gene, ACOX1 (gene 51); assay: LTEA_HepaRG_ACOX1: Life Technologies and Expression Analysis (LTEA) Assay for Peroxisomal acyl-coenzyme A oxidase 1 (ACOX1) gene using HepaRG (AID 2283467)
Summary of the method: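 ACOX1 transcript levels were quantified by TaqMan qRT-PCR against three housekeeping genes after 48 h chemical exposure of differentiated human HepaRG cells. Exposure used eight half-log steps topping at 100 uM, 0.5% DMSO vehicle, in duplicate. Bidirectional curve fits were made relative to DMSO.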

[16] = read-out: Bcl-2 (BID) gene, BID (gene 637); assay: LTEA_HepaRG_BID: Life Technologies and Expression Analysis (LTEA) Assay for Bcl-2 (BID) gene using HepaRG (AID 2283476)
Summary of the method: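 Duplicate 48 h treatments of HepaRG cells in serum-free induction medium spanned 100 uM downward in half-log steps, 0.5% DMSO. Transcript change quantified by qRT-PCR against three housekeeping genes, fitted up or down versus DMSO.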

[17] = read-out: ABC Transporter (ABCC3), ABCC3 (gene 8714); assay: LTEA_HepaRG_ABCC3: Life Technologies and Expression Analysis (LTEA) Assay for ABC Transporter (ABCC3) using HepaRG (AID 2283462)
Summary of the method: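 qRT-PCR read-out of ABCC3 transcript, normalized to three housekeeping genes (ACTB, GAPDH, POLR2A), after 48 h chemical exposure of human HepaRG cells. Eight half-log concentrations, highest 100 uM, in 0.5% DMSO; gain or loss fitted relative to DMSO baseline.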

[18] = read-out: Broad substrate specificity ATP-binding cassette transporter ABCG2 (Homo sapiens) (UniProt Q9UNQ0); assay: LTEA_HepaRG_ABCG2: Life Technologies and Expression Analysis (LTEA) Assay for ABC Transporter (ABCG2) using HepaRG (AID 2283465)
Summary of the method: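 ABCG2 transcript was quantified by TaqMan qRT-PCR against three housekeeping genes in HepaRG cells. Cells were treated in duplicate for 48 h across an 8-point half-log series up to 100 uM, with 0.5% DMSO vehicle. Gain or loss versus DMSO was fit.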

Measured: AC50

Chain of Broad substrate specificity ATP-binding cassette transporter ABCG2 (Homo sapiens) (Q9UNQ0 whole entry, looked up): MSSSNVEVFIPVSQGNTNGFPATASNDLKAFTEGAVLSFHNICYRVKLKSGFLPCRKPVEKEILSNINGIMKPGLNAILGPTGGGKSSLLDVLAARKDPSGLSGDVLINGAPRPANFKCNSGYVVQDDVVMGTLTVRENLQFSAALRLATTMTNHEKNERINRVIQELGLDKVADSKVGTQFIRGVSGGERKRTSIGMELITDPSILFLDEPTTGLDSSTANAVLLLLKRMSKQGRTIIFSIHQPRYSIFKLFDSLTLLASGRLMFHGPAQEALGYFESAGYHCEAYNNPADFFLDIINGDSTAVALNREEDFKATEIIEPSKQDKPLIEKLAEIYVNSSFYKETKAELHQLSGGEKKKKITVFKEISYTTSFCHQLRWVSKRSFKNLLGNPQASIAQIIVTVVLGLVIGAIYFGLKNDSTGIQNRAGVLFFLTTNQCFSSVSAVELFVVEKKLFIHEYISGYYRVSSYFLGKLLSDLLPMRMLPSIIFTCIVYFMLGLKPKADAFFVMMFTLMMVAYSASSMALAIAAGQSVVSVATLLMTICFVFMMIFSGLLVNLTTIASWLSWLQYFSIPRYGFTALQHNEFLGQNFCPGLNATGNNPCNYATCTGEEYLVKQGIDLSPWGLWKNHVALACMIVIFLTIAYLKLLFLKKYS
Chain of Caspase-3 (Homo sapiens) (P42574 whole entry, looked up): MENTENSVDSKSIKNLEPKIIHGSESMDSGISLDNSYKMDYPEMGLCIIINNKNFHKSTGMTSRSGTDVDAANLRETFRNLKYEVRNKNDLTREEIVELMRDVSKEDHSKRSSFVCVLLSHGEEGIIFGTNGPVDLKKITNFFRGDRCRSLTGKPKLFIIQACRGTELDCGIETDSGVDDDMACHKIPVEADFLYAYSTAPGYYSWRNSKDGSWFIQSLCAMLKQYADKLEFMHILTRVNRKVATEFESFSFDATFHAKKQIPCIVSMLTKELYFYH
Chain of Apoptosis regulator Bcl-2 (Homo sapiens) (P10415 whole entry, looked up): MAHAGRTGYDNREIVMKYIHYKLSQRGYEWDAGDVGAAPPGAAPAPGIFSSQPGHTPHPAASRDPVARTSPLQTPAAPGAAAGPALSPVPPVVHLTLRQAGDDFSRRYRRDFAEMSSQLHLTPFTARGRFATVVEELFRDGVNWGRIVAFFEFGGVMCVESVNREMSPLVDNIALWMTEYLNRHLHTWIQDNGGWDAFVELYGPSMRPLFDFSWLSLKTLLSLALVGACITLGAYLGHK

CC1=C(/C=C/C(C)=C/C=C/C(C)=C/CO)C(C)(C)CCC1
active: [3] 52200 nM | [12] 52200 nM
not listed: [14] | [15] | [16] | [17] | [18]
inactive: all other assays above

CC(C)c1ccc(C(=O)N=C(N)N)cc1S(C)(=O)=O
active: [1] 676 nM | [2] 264 nM | [3] 8320 nM | [5] 392 nM | [14] 14000 nM | [15] 7390 nM | [7] 590 nM | [8] 407 nM | [9] 7390 nM | [10] 418 nM | [11] 350 nM | BCL2L11 (gene 10018) 397 nM | [12] 302 nM | [13] 558 nM | [16] 367 nM | Caspase-3 (Homo sapiens) 383 nM
inactive: [4]

C=CCc1ccc(O)c(OC)c1
not listed: [3]
inactive: all other assays above

Cc1cc(NC(=O)C(=O)O)cc(C)c1Oc1ccc(O)c2c1CCC2
active: [5] 7.78 nM | [11] 9920 nM
not listed: [14] | [17]
inactive: all other assays above

OC[C@@H](O)[C@@H](O)[C@H](O)[C@H](O)CO
not listed: [6] | [15] | [16] | [17] | [18]
inactive: all other assays above

O=C(O)CCCCC(=O)O
not listed: [14] | [15] | [16] | [17]
inactive: all other assays above

CCCCCCCCCCCCCCCC
not listed: [6] | [14] | [16] | [17] | [18]
inactive: all other assays above

Cc1cccc(Nc2cc(Cl)nc(SCC(=O)O)n2)c1C
active: [15] 10900 nM | [16] 276 nM
not listed: [3] | [14]
inactive: all other assays above
